This is part of a sample that, as a whole, favours compounds with a hit. Of some 79,000 tested, about 15% had one in any assay. Active and inactive are the calls of the source. Rule as the data show it: active = growth inhibition above about 70%; inactive = the rest.
Tests used:
[1] = NCI Yeast Anticancer Drug Screen. Data for the rad52 strain (AID 147);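 also: 0% = growth of vehicle-treated control cultures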; details: S. cerevisiae rad52 mutant growth inhibition, stronger effect = higher value
Summary of the method: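 Compounds are applied to a genetically defined yeast strain lacking normal DNA damage repair, and inhibition of growth is expressed relative to cultures given vehicle only.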

[2] = NCI Yeast Anticancer Drug Screen. Data for the wt1 strain (AID 149);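 also: 0% = growth of vehicle-treated wt1 cultures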; details: S. cerevisiae wt1 strain (SPY 50644) growth inhibition, stronger effect = higher value
Summary of the method: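 wt1 strain grown with compound or vehicle; inhibition taken from the growth difference.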

[3] = NCI Yeast Anticancer Drug Screen. Data for the rad50EPP+ strain (AID 151);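 also: 0% = growth of vehicle-treated control cultures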; details: S. cerevisiae rad50 mutant strain, stronger effect = higher value
Summary of the method: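 Compounds were applied to the rad50EPP+ yeast strain, which bears a defined DNA repair alteration, and growth inhibition was determined relative to vehicle-treated cultures.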

[4] = NCI Yeast Anticancer Drug Screen. Data for the mgt1 strain (AID 153); details: S. cerevisiae mgt1 mutant growth inhibition, stronger effect = higher value
Summary of the method: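 Strain: mgt1 yeast, one of a set carrying defined DNA damage repair or cell cycle control alterations. Compound-treated growth compared with vehicle.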

[5] = NCI Yeast Anticancer Drug Screen. Data for the rad50 strain (AID 155);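 also: 0% = growth of vehicle-only cultures of the same strain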; details: S. cerevisiae rad50 strain growth inhibition, stronger effect = higher value
Summary of the method: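 DNA repair mutant yeast, compound exposure, growth read-out; inhibition is taken relative to vehicle.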

[6] = NCI Yeast Anticancer Drug Screen. Data for the mec2-1 strain (AID 157); details: S. cerevisiae mec2-1 strain, stronger effect = higher value
Summary of the method: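 Strain: mec2-1 (DNA repair/cell cycle alteration). Compound exposure, then growth measured; inhibition expressed relative to vehicle.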

[7] = NCI Yeast Anticancer Drug Screen. Data for the rad14 strain (AID 159);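 also: 0% = growth of vehicle-treated control cultures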; details: S. cerevisiae rad14 strain growth inhibition, stronger effect = higher value
Summary of the method: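 DNA repair-defective yeast, compound-exposed; % growth inhibition derived by comparison with vehicle-treated controls.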

[8] = NCI Yeast Anticancer Drug Screen. Data for the sgs1 mgt1 strain (AID 161);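 also: 0% = growth of cultures given vehicle only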; details: S. cerevisiae sgs1 mgt1 strain, stronger effect = higher value
Summary of the method: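 Genetically altered yeast, compound exposure, growth inhibition relative to vehicle.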

[9] = NCI Yeast Anticancer Drug Screen. Data for the CLN2oe strain (AID 163);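 also: 0% = growth of vehicle-only control cultures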; details: S. cerevisiae CLN2oe strain, stronger effect = higher value
Summary of the method: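 Growth of a genetically modified yeast strain is measured after compound exposure and compared with cultures given vehicle alone.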

[10] = NCI Yeast Anticancer Drug Screen. Data for the cln2 rad14 strain (AID 165);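 also: 0% = growth equal to vehicle treated cultures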; details: S. cerevisiae cln2 rad14 strain, stronger effect = higher value
Summary of the method: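 Compounds are applied to the cln2 rad14 yeast strain, and growth is then compared with that of vehicle-treated cultures to give inhibition.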

[11] = NCI Yeast Anticancer Drug Screen. Data for the bub3 strain (AID 167); details: S. cerevisiae bub3 mutant strain, stronger effect = higher value
Summary of the method: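 In this screen, a yeast mutant lacking normal mitotic checkpoint function is challenged with compound. Relative growth versus vehicle gives the inhibition value.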

[12] = NCI Yeast Anticancer Drug Screen. Data for the wt2 strain (AID 169);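 also: 0% = growth of vehicle-treated yeast cultures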; details: S. cerevisiae wt2 strain growth inhibition, stronger effect = higher value
Summary of the method: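 This strain belongs to a panel of yeast strains with defined genetic alterations in DNA damage repair or cell cycle control. Compounds are applied, and growth inhibition is measured against vehicle-treated cultures.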

[13] = NCI Yeast Anticancer Drug Screen. Data for the mlh1 strain (AID 171);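 also: 0% = growth of vehicle-treated control cultures of the same strain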; details: S. cerevisiae mlh1 strain growth inhibition, stronger effect = higher value
Summary of the method: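 Growth of the mutant yeast strain after compound exposure, expressed as inhibition relative to vehicle-only controls.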

[14] = NCI Yeast Anticancer Drug Screen. Data for the sgs1 strain (AID 173);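 also: 0% = growth of vehicle-only control cultures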; details: S. cerevisiae sgs1 mutant, stronger effect = higher value
Summary of the method: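 Growth of a yeast strain bearing a defined genetic alteration is measured after compound treatment. Inhibition is expressed relative to vehicle-only controls.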

[15] = NCI Yeast Anticancer Drug Screen. Data for the mlh1 rad18 strain (AID 175); details: S. cerevisiae mlh1 rad18 strain growth inhibition, stronger effect = higher value
Summary of the method: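 Read-out is yeast growth inhibition, calculated against vehicle-only controls. The compound was applied to a strain engineered with DNA damage repair alterations.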

[16] = NCI Yeast Anticancer Drug Screen. Data for the rad18 strain (AID 177); details: S. cerevisiae rad18 mutant growth inhibition, stronger effect = higher value
Summary of the method: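 Growth of the mutant yeast strain after compound exposure, normalised to vehicle-only cultures.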

[17] = at 5.0 µM (retest, dose inferred, filed as 0.5)
[18] = at 50.0 µM (retest, dose inferred, filed as 5.0)

Measured: growth inhibition

CN(C)CCNC(=O)c1cccc2c1Oc1c(cccc1[N+](=O)[O-])O2
inactive: [1]; at 1.2 µM -20% | [1]; at 3.7 µM -21% | [1]; at 11.0 µM -12% | [1]; at 33.0 µM 59% | [2]; at 1.2 µM -13% | [2]; at 3.7 µM -20% | [2]; at 11.0 µM -14% | [2]; at 33.0 µM -12% | [2]; at 100.0 µM 29% | [3]; at 1.2 µM 0% | [3]; at 3.7 µM 9% | [3]; at 11.0 µM 3% | [3]; at 33.0 µM 26% | [3]; at 100.0 µM 68% | [4]; at 1.2 µM 9% | [4]; at 3.7 µM 17% | [4]; at 11.0 µM 16% | [4]; at 33.0 µM 30% | [4]; at 100.0 µM 60% | [5]; at 1.2 µM 6% | [5]; at 3.7 µM 10% | [5]; [17] 29% | [5]; at 11.0 µM 24% | [5]; at 50.0 µM 32.6% | [6]; at 1.2 µM -12% | [6]; at 3.7 µM -23% | [6]; [17] -7% | [6]; at 11.0 µM -20% | [6]; at 33.0 µM -9% | [6]; [18] 16% | [6]; at 50.0 µM 7.85% | [6]; at 100.0 µM 56% | [7]; at 1.2 µM -12% | [7]; at 3.7 µM -12% | [7]; at 11.0 µM -10% | [7]; at 33.0 µM -8% | [7]; at 100.0 µM 40% | [8]; [17] 11% | [8]; [18] 16% | [8]; at 50.0 µM 11.5% | [9]; at 1.2 µM 24% | [9]; at 3.7 µM 12% | [9]; at 11.0 µM 20% | [9]; at 33.0 µM 6% | [9]; at 100.0 µM 58% | [10]; [17] 47% | [10]; [18] 38% | [10]; at 50.0 µM 14.4% | [11]; at 1.2 µM 25% | [11]; at 3.7 µM 31% | [11]; [17] 20% | [11]; at 11.0 µM 13% | [11]; at 33.0 µM 26% | [11]; [18] 29% | [11]; at 50.0 µM 0.95% | [12]; at 1.2 µM -37% | [12]; at 3.7 µM -27% | [12]; at 11.0 µM -40% | [12]; at 33.0 µM -37% | [12]; at 100.0 µM 26% | [13]; at 1.2 µM 15% | [13]; at 3.7 µM 13% | [13]; at 11.0 µM 18% | [13]; at 33.0 µM 38% | [14]; at 1.2 µM -10% | [14]; at 3.7 µM 2% | [14]; at 11.0 µM -1% | [14]; at 33.0 µM 2% | [14]; at 100.0 µM 48% | [15]; [17] 15% | [15]; [18] 29% | [15]; at 50.0 µM 18.4% | [16]; at 1.2 µM -3% | [16]; at 3.7 µM 0% | [16]; at 11.0 µM -5% | [16]; at 33.0 µM 13% | [16]; at 100.0 µM 69%
active: [1]; at 100.0 µM 93% | [5]; at 33.0 µM 76% | [5]; [18] 72% | [5]; at 100.0 µM 95% | [11]; at 100.0 µM 74% | [13]; at 100.0 µM 75%

— PubChem BioAssay (NCI)
